# Only some compounds are listed: those with a hit (about 2.1% of all), similar ones and a draw of the others.
# HNF4A DNA FP: change in binding of human HNF4 alpha to DNA. HNF4a-FITC DNA binding, fluorescence polarization, 1 h. actives 0.3% (n = 360,000). activity change, % at 10 µM. P41235; in the data active = activity change above about 30%, passing the limit was not always enough
# Myeloid diff 2: myeloid differentiation induction; ER-HoxA9 myeloid progenitors, lysozyme-GFP differentiation, flow cytometry; calls only at 10 µM; actives 1% (n = 360,000); AID 624256;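 active = normalized GFP-positive differentiation at or above the plate's own cutoff, the solvent-only control mean plus 3 SD; inconclusive = no clear call, values can overlap the other calls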;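 also: cells exposed to compound for four days before flow analysis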
# Rpn11 inh: blocks the human proteasome subunit Rpn11 | human 26S proteasome, Ub4-pepOG fluorescence polarization; 20S core pre-blocked with epoxomicin | inhibition, % at 20 µM | actives 0.59% (n = 360,000) | AID 588493;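 active = inhibition at 20 µM, scaled to each plate's controls, above about 33%, limit read from the data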
# TPT1 inhibitor: blocks Candida albicans tRNA 2'-phosphotransferase; actives 0.81% (n = 300,000); AID 1962; inhibition, % at 5 µM; recombinant caTPT1, FP RNA substrate dephosphorylation;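 active = inhibition above the mean of all tested compounds plus 3 SD, set per screening campaign, cut at about 24% in these data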;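 also: plate controls were DMSO alone for no effect and ferristatin control at 100 nM for full effect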
# Starred values were filed as active, the others as inactive; i = inactive; ? = inconclusive; · = not tested or not shown; + = active, no number.
SMILES,HNF4A DNA FP,Myeloid diff 2,Rpn11 inh,TPT1 inhibitor
COc1ccc(-n2c(COc3ccc(C)cc3)nnc2SCC(N)=O)cc1,1,+,4,-3
Cc1ccc(C(=O)NCCN2CCOCC2)c(Cl)c1,2,+,-9,0
Cc1cc(=O)oc(C)c1C(=O)n1nc(C)c2c1C[C@@H]1[C@H]2C1(C)C,52*,i,4,-4
CCOC(=O)c1cc([N+](=O)[O-])sc1NC(=O)c1ccc(S(=O)(=O)N2CC3(C)CC2CC(C)(C)C3)cc1 (configuration not stated),14,+,25,6
Cc1cc(N2CCN(C)CC2)ccc1NC(=O)c1ccc(-c2ccc(Cl)cc2)o1,-1,+,8,1
NS(=O)(=O)c1cccc(NS(=O)(=O)c2cccc(C(F)(F)F)c2)c1,1,i,-1,1
CCCCNc1ccc2c3c(cccc13)C(=O)N(CCCC)C2=O,-110,+,-133,·
O=C(NCc1ccccc1Br)c1cccs1,2,+,9,·
CCSC1=NC2(CCCCC2)Nc2sc3c(c21)CCCC3,2,i,1,-3
O=c1[nH]c(=O)n(C2C[C@H](O)[C@@H](CO)O2)cc1C(F)(F)F (some centres not stated),1,i,-4,-1
O=C(O)c1cc(O)c2c(c1)[C@H]([C@H]1c3cc(C(=O)O)cc(O)c3C(=O)c3c(O[C@@H]4O[C@H](CO)[C@@H](O)[C@H](O)[C@H]4O)cccc31)c1cccc(OC3O[C@H](CO)[C@@H](O)[C@H](O)[C@H]3O)c1C2=O (some centres not stated),-90,i,21,75*
CCCc1cnc(N2CCN(C(=O)c3c(-c4ccccc4)noc3C)CC2)nc1,1,i,-3,-2
COc1ccc(-n2c(Cc3cccn3C)nnc2SCC(=O)Nc2ccc(F)cc2F)cc1,3,+,-4,0
CCCCc1cc(=O)oc2c(C)c(OCc3nn[nH]n3)ccc12,-3,i,2,-3
O=C(CSc1nnc(-c2ccncc2)o1)Oc1ccccc1,2,i,3,-3
NNC(=O)c1oc2nc(-c3ccccc3)cc(-c3ccccc3)c2c1N,5,+,9,-1
CCCCCN1C(C)=CC(=C(C#N)C#N)C=C1C,-4,i,1,0
CC(OCC(O)CN(C)Cc1nc2ccccc2c(=O)[nH]1)c1ccc(Cl)cc1 (configuration not stated),0,i,0,-3
CCN(CC)C(=O)CSc1nnc2nnc3cc(OC)ccc3n12,-79,+,-131,-53
O=C1CCCCCCC1Sc1ccccc1[N+](=O)[O-] (configuration not stated),0,i,-4,-2
O=C(O)COCC(=O)N1CCCN(c2ccc(C(F)(F)F)cn2)CC1,5,+,5,·
Cc1ccccc1NS(=O)(=O)c1ccc(C(=O)N2CCCCCCC2)cc1,-2,i,-8,-5
Cc1ccc(CS(=O)(=O)c2ccc(C(=O)N3CCN(c4ccccn4)CC3)cc2[N+](=O)[O-])cc1,0,+,2,-3
CCc1ccc2[nH]c(C(=O)Nc3ccc4c(c3)OCO4)cc2c1,4,i,3,2
O=C(CN1C(=O)c2ccccc2C1=O)OCC(=O)N1CCCCC1,-1,i,-4,·
SMILES,HNF4A DNA FP,Myeloid diff 2,Rpn11 inh,TPT1 inhibitor
CC(CCC(C)C(C)(C)C)[C@@H]1CC[C@H]2C3C[C@H](OS(O)(=S)=S)[C@H]4C[C@H](OS(O)(=S)=S)[C@@H](OS(O)(=S)=S)C[C@]4(C)[C@H]3CC[C@]12C (some centres not stated) (tested in a mixture with another compound),-82,i,133*,·
CCN1C(=O)C(=CC=CN(C)c2ccccc2)SC1=S,176,+,·,·
CCC1=NN2C(=N)/C(=C/c3ccc(OS(=O)(=O)c4ccccc4)cc3)C(=O)N=C2S1,33*,i,28,12
O=C(NCc1ccccc1)NC1(C(=O)N2CCCC2)CCCCC1,-5,i,-10,-4
Clc1ccc(/C=N/NC2=Nc3cccc4cccc2c34)cc1,22,+,28,13
COc1ccc(CCN2CC(C(=O)NCC(=O)Nc3ccc(F)c(F)c3)CC2=O)cc1OC (configuration not stated),-1,i,5,2
CCOC(=O)c1cc(-c2ccc(N3CCOCC3)cc2)nn1-c1ccccc1C(=O)O,-49,i,60*,3
CCOC(=O)c1sc2ncc([N+](=O)[O-])cc2c1N,0,i,-3,-6
COc1ccc(-c2cnc3c(NC(C)=O)cc(-c4ccsc4)cn23)cc1OC,17,+,54*,·
O=C(COc1coc(CN2CCc3ccccc3C2)cc1=O)N1CCOCC1,3,i,2,0
O=C1NC(=S)SC1=Cc1ccccc1Br,0,i,7,·
CCOC(=O)/C(=N\Nc1ccccc1[N+](=O)[O-])c1csc(N)n1,-1,i,-4,-3

# Screening results from PubChem.
